In the supplement of paper PMC10849652:
The full data set covers some 7,900 targets. This sample favours those with a hit. About 0.6% of all pairs of compound and target were hits.

How the values were obtained:
Test in all cases: log2 fold change, soluble protein after heating vs DMSO (PISA); higher = thermal stabilisation; K562 cells, 10 uM, 30 min; active = over 0.2 and 3.5 SD of the protein, either way, in both replicates (recomputed)
[1] = compound: C[C@@H]1COCCN1C2=NC(=NC(=C2)C3(CC3)S(=O)(=O)C)C4=C5C=CNC5=CC=C4
Method in brief: (§1)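 Soluble protein was quantified by TMTpro 16plex LC-MS/MS after channel sums were equalised. It was obtained as the supernatant after 21,000xg for 90 min from pooled aliquots of K562 cells (2×10^6 cells/mL, 10 μM compound, 30 min) heated for 3 min across 48°C-58°C and extracted in PBS with 0.5% NP-40 at 4°C. Thermal stability values are relative to control samples and come from duplicates. They are given as log2 fold changes.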

[2] = compound: C[C@H](C1=CC=C(C=C1)C(=O)NC2=C3C=CNC3=NC=C2)N
Method in brief: as §1

duvelisib = compound: C[C@H](Nc1ncnc2nc[nH]c12)c1cc2cccc(Cl)c2c(=O)n1-c1ccccc1 [duvelisib]
Method in brief: as §1

tozasertib = compound: Cc1cc(Nc2cc(N3CCN(C)CC3)nc(Sc3ccc(NC(=O)C4CC4)cc3)n2)n[nH]1 [tozasertib]
Method in brief: as §1

[3] = compound: Cc1cc(SCc2sc(-c3ccc(C(F)(F)F)cc3)nc2C)ccc1OCC(=O)O
Method in brief: as §1

[4] = compound: CS(=O)(=O)c1ccc(-c2cnc(N)c(C(=O)Nc3ccccc3)n2)cc1
Method in brief: as §1

gandotinib = compound: Cc1cc(Nc2cc(CN3CCOCC3)c3nc(C)c(Cc4ccc(Cl)cc4F)n3n2)n[nH]1 [gandotinib]
Method in brief: as §1

crizotinib = compound: C[C@@H](Oc1cc(-c2cnn(C3CCNCC3)c2)cnc1N)c1c(Cl)ccc(F)c1Cl [crizotinib]
Method in brief: as §1

doramapimod = compound: Cc1ccc(-n2nc(C(C)(C)C)cc2NC(=O)Nc2ccc(OCCN3CCOCC3)c3ccccc23)cc1 [doramapimod]
Method in brief: as §1

ispinesib = compound: Cc1ccc(C(=O)N(CCCN)[C@@H](c2nc3cc(Cl)ccc3c(=O)n2Cc2ccccc2)C(C)C)cc1 [ispinesib]
Method in brief: as §1

Measured: log2 fold change

WARS1 (UniProt G3V227)
inactive: [1] -0.024 | [2] 0.147 | duvelisib -0.011 | tozasertib -0.016 | [3] -0.015

TMEM219 (UniProt Q86XT9)
inactive: [4] 0.049 | [1] -0.036 | [2] 0.114 | duvelisib -0.163 | gandotinib 0.034 | tozasertib -0.055 | [3] -0.241

UFM1 isoform 2 (UniProt P61960)
inactive: [4] -0.009 | [1] -0.065 | [2] -0.157 | duvelisib -0.004 | gandotinib -0.066 | tozasertib -0.042 | [3] 0.063

XIAP (UniProt P98170)
inactive: [4] 0.125 | [1] 0.092 | [2] -0.09 | duvelisib 0.068 | gandotinib 0.061 | tozasertib -0.01 | [3] -0.036

TRIM23 (UniProt P36406)
inactive: [4] 0.143 | crizotinib 0.152 | [2] -0.122 | duvelisib 0.008 | gandotinib 0.128 | tozasertib -0.135 | [3] 0.001 | doramapimod -0.043 | ispinesib 0.115

TXNL4B (UniProt Q9NX01)
UniProt Q9NX01, sequence (Q9NX01 whole entry, looked up): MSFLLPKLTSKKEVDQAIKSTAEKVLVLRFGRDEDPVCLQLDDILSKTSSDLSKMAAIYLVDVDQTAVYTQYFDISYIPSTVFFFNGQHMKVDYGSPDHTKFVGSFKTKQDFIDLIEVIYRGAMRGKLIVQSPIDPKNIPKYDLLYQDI
inactive: [4] 0.22 | crizotinib 0.309 | [2] 0.008 | duvelisib 0.083 | gandotinib -0.024 | tozasertib 0.07 | [3] 0.054 | doramapimod 0.037 | ispinesib -0.017

WDR4 isoform 3 (UniProt P57081)
inactive: [4] 0.074 | [1] 0.125 | gandotinib -0.247

TSPAN13 (UniProt O95857)
UniProt O95857, sequence (O95857 whole entry, looked up): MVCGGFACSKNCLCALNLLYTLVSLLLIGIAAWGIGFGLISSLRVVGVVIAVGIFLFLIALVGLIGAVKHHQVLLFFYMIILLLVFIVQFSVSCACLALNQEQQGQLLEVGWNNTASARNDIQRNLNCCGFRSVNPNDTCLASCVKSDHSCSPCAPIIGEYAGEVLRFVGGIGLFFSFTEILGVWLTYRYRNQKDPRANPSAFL
inactive: [4] -0.055 | [1] 0.4 | [2] -0.17 | duvelisib 0.045 | gandotinib -0.05 | tozasertib -0.06 | [3] -0.124 | ispinesib -0.03

U2AF1L5 (UniProt P0DN76)
inactive: crizotinib -0.105 | duvelisib -0.014 | tozasertib -0.025 | [3] 0.023 | doramapimod -0.1

TTC26
inactive: tozasertib -0.11 | ispinesib 0.105

TXNRD1 isoform 7 (UniProt Q16881)
inactive: [4] 0.075 | [1] -0.026 | duvelisib -0.049 | gandotinib 0.125 | [3] -0.015

TUBA4A (UniProt C9JJQ8)
inactive: [4] 0.009 | crizotinib -0.019 | [2] -0.159 | duvelisib 0.19 | tozasertib 0.001 | [3] 0.108 | doramapimod -0.046

VPS72 isoform 2 (UniProt Q15906)
UniProt Q15906, sequence (Q15906 whole entry, looked up): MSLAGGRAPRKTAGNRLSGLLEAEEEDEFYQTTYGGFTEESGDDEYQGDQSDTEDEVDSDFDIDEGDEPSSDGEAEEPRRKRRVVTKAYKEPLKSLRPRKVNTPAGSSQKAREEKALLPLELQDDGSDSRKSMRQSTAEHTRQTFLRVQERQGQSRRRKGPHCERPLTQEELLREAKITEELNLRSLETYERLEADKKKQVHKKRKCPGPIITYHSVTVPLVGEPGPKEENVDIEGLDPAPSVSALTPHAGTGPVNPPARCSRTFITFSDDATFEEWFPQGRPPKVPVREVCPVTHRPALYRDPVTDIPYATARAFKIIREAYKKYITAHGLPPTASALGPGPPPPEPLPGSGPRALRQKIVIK
inactive: [4] -0.041 | [1] 0.093 | [2] 0.196 | duvelisib -0.021 | tozasertib 0.007 | [3] -0.021 | ispinesib 0.218

TOM1 (UniProt O60784)
inactive: [4] -0.04 | crizotinib -0.054 | [1] -0.05 | gandotinib -0.018 | tozasertib 0.044 | doramapimod 0.052

UBXN8 (UniProt O00124)
UniProt O00124, sequence (O00124 whole entry, looked up): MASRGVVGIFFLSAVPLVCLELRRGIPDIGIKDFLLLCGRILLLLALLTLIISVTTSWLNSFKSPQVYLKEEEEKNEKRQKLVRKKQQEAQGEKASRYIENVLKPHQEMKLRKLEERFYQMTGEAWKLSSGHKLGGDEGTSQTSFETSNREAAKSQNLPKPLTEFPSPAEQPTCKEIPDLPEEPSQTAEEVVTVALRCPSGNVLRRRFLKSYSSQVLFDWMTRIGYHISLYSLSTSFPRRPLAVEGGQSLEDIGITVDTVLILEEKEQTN
inactive: [4] 0.054 | [1] -0.094 | [2] 0.161 | duvelisib 0.234 | gandotinib 0.026 | tozasertib -0.077 | [3] -0.101 | ispinesib -0.193

TVP23C (UniProt Q96ET8)
inactive: [2] 0.03 | duvelisib -0.065 | gandotinib -0.016 | tozasertib -0.028 | [3] -0.092

UBAP2L (UniProt F8W726)
inactive: gandotinib -0.072 | tozasertib -0.003

XAB2 (UniProt Q9HCS7)
inactive: [1] -0.223 | duvelisib -0.146 | [3] 0.013 | doramapimod -0.035 | ispinesib -0.223
active: crizotinib -0.69

VKORC1 (UniProt Q9BQB6)
UniProt Q9BQB6, sequence (Q9BQB6 whole entry, looked up): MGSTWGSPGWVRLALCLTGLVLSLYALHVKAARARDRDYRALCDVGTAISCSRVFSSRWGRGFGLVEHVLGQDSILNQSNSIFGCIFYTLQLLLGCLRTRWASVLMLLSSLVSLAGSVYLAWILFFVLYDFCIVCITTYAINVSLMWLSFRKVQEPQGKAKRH
active: crizotinib 0.494
inactive: [4] 0.012 | [2] -0.032 | duvelisib 0.153 | gandotinib -0.116 | tozasertib -0.027 | [3] 0.106 | doramapimod 0.033 | ispinesib -0.108

WARS1 (UniProt G3V5U1)
inactive: [4] 0.092 | crizotinib 0.09 | [1] -0.282 | doramapimod -0.299

VWA3B isoform 6 (UniProt Q502W6)
inactive: crizotinib -0.012 | [1] 0.074 | [2] 0.045 | duvelisib 0.337 | gandotinib -0.08 | tozasertib 0.028 | [3] 0.172 | doramapimod 0.079 | ispinesib -0.266

UNC119B (UniProt A6NIH7)
active: ispinesib 0.527
inactive: [4] 0.026 | crizotinib -0.08 | [2] 0.039 | duvelisib 0.178 | gandotinib 0.034 | tozasertib -0.019 | [3] -0.064 | doramapimod 0.263

UBIAD1 (UniProt Q9Y5Z9)
inactive: [4] 0.107 | crizotinib 0.024 | [2] 0.001 | duvelisib 0.021 | gandotinib 0.069 | tozasertib -0.019 | [3] 0.004 | doramapimod -0.1 | ispinesib -0.117

ULBP1 (UniProt Q9BZM6)
UniProt Q9BZM6, sequence (Q9BZM6 whole entry, looked up): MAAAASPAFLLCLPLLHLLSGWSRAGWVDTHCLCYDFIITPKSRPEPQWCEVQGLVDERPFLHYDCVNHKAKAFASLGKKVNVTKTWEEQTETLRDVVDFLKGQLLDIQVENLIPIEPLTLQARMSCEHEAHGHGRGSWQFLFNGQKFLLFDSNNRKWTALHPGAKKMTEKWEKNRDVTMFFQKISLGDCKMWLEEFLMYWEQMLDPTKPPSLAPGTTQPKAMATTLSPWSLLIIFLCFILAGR
inactive: [4] 0.188 | [1] 0.192 | [2] 0.156 | duvelisib -0.024 | tozasertib 0.044 | [3] 0.014 | ispinesib 0.011

WARS1 (UniProt G3V277)
inactive: [4] -0.009 | crizotinib -0.001 | gandotinib -0.218 | tozasertib -0.206 | doramapimod 0.029

WARS1 (UniProt G3V339)
inactive: [1] -0.123

TRPT1 isoform 4 (UniProt Q86TN4)
UniProt Q86TN4, sequence (Q86TN4 whole entry, looked up): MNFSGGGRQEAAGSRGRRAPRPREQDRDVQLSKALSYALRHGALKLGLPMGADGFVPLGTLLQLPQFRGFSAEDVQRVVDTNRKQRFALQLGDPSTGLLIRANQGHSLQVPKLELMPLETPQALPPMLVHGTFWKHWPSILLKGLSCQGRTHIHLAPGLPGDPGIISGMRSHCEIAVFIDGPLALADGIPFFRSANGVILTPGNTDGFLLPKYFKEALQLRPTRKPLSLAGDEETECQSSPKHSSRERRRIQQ
inactive: [4] -0.176 | crizotinib -0.011 | doramapimod 0.013 | ispinesib -0.105

UBE2J2 isoform 3 (UniProt Q8N2K1)
UniProt Q8N2K1, sequence (Q8N2K1 whole entry, looked up): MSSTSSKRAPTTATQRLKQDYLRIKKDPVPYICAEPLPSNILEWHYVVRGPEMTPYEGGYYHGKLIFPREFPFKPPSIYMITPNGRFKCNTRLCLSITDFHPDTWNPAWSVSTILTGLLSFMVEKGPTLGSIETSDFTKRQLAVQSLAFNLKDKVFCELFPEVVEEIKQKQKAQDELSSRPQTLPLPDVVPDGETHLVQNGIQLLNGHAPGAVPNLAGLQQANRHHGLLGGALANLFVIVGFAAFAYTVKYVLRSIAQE
inactive: [4] 0.252 | [1] -0.076 | [2] -0.365 | duvelisib 0.101 | gandotinib 0.028 | tozasertib -0.094 | [3] -0.01

UBE2D1 (UniProt P51668)
UniProt P51668, sequence (P51668 whole entry, looked up): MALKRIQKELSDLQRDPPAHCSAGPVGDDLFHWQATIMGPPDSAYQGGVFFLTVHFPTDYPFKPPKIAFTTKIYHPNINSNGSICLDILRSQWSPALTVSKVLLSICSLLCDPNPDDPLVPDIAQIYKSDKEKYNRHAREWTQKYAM
inactive: [4] 0.062 | [2] -0.004 | duvelisib 0.054 | gandotinib 0.047 | tozasertib -0.048 | [3] 0.102 | ispinesib 0.056

TMEM104 (UniProt Q8NE00)
UniProt Q8NE00, sequence (Q8NE00 whole entry, looked up): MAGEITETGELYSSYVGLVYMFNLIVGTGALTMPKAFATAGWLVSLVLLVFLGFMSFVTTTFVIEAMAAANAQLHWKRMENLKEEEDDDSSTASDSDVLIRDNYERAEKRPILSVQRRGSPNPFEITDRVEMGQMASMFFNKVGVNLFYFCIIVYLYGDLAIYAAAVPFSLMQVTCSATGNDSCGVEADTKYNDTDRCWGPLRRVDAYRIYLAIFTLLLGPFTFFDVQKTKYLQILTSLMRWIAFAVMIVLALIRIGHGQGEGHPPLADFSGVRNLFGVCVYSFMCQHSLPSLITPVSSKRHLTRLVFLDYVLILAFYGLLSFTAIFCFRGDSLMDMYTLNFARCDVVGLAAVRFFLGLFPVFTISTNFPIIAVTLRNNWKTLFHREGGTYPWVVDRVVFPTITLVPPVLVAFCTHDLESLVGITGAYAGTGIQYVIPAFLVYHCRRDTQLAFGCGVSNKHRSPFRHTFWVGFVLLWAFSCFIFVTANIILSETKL
inactive: crizotinib -0.145 | [1] 0.012 | [2] 0.009 | duvelisib 0.129 | gandotinib -0.087 | [3] -0.049 | doramapimod 0.112 | ispinesib -0.34

WDR75 (UniProt Q8IWA0)
UniProt Q8IWA0, sequence (Q8IWA0 whole entry, looked up): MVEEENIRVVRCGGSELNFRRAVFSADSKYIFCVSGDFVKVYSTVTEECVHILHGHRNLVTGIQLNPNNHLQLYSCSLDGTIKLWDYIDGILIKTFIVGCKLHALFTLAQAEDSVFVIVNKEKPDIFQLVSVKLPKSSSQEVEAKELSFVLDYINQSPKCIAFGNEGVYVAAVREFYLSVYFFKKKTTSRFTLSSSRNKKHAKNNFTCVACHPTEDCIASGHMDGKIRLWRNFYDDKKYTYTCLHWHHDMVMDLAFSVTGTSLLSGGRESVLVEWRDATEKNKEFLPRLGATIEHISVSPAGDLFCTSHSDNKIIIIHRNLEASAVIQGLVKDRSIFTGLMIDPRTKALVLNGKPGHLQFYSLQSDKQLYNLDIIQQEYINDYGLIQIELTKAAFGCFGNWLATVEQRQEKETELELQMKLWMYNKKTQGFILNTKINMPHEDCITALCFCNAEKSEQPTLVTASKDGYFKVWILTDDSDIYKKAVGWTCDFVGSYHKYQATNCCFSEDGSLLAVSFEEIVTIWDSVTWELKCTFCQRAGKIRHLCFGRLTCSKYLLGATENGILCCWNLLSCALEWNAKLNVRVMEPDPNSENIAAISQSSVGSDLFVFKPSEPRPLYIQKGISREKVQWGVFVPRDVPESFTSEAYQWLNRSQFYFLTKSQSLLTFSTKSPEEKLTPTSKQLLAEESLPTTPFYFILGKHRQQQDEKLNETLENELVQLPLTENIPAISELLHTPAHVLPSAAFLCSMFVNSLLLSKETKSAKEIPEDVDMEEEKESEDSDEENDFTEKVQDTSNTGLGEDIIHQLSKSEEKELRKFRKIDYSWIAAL
inactive: crizotinib -0.07 | [1] -0.03 | [2] 0.185 | duvelisib -0.082 | tozasertib -0.2 | [3] 0.112 | doramapimod 0.145 | ispinesib -0.219

UTP20 (UniProt O75691)
inactive: [1] -0.379 | tozasertib 0.021

TRIM44 (UniProt Q96DX7)
UniProt Q96DX7, sequence (Q96DX7 whole entry, looked up): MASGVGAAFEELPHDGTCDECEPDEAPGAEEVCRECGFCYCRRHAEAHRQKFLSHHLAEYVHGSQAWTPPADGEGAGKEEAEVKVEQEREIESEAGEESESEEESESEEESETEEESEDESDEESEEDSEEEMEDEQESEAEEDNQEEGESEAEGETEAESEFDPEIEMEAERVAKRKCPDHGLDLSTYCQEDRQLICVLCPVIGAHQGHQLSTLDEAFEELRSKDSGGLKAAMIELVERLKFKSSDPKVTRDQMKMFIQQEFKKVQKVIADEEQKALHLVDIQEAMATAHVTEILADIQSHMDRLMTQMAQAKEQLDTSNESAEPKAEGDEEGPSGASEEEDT
inactive: [4] 0.013 | crizotinib 0.083 | [2] -0.059 | duvelisib 0.063 | gandotinib 0.045 | tozasertib 0.022 | [3] 0.024 | doramapimod -0.004 | ispinesib 0.03

VDAC1 (UniProt C9JI87)
inactive: [4] 0.017 | [1] -0.195 | [2] 0.275 | duvelisib 0.09 | [3] -0.281
active: ispinesib -0.743

TMEM268 isoform 3 (UniProt Q5VZI3)
UniProt Q5VZI3, sequence (Q5VZI3 whole entry, looked up): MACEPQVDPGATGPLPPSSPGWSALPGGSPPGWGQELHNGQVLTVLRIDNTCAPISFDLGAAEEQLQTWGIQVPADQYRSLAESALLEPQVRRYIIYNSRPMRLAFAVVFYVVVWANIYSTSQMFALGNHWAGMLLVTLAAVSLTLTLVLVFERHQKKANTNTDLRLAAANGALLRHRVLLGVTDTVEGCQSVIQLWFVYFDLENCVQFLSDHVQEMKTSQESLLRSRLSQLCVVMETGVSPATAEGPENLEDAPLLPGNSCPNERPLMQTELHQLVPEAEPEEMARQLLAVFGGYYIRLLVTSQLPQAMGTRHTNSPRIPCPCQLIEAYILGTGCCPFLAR
inactive: [4] -0.146 | [1] -0.308 | [2] -0.078 | duvelisib 0.371 | gandotinib 0.124 | tozasertib -0.073 | [3] -0.063 | ispinesib -0.227

TMEM8A (UniProt Q9HCN3)
UniProt Q9HCN3, sequence (Q9HCN3 whole entry, looked up): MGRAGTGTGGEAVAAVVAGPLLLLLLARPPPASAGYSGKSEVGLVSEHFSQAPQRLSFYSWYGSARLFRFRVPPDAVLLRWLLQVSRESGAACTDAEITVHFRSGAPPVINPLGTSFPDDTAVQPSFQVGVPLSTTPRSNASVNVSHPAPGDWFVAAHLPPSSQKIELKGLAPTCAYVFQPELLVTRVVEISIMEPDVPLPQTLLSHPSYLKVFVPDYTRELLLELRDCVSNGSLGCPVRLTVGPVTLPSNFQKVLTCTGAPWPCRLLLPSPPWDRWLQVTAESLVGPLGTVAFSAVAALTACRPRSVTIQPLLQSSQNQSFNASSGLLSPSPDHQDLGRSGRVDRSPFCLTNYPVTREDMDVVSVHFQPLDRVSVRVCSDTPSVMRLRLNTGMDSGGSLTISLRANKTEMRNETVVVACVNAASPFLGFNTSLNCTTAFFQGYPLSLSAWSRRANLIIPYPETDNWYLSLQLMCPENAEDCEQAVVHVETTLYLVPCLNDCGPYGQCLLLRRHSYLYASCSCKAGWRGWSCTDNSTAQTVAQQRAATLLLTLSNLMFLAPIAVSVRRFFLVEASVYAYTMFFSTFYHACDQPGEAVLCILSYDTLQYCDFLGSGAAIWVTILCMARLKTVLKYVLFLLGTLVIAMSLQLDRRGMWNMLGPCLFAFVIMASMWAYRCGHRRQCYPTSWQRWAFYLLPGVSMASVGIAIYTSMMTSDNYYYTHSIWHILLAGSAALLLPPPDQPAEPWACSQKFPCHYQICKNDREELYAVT
inactive: [4] 0.425 | [2] 0.049 | duvelisib 0.394 | gandotinib 0.014 | tozasertib -0.026 | [3] -0.095 | ispinesib -0.065
